Records with an inconclusive call do not appear. Unmarked numbers belong to inactive results. Calls of active or inactive are those of the source. Calls follow the shape of the dose curve; as a rule, active = well fitted cell-killing curve with a large enough effect; inconclusive = small, poorly fitted or top-dose-only effect, or effect the other way; inactive = no such curve, though single readings can be large or run the other way.
test: Quantitative High-Throughput drug screen in 47 multiple myeloma cell lines against the NCATS MIPE library collection: RPMI8226_ATCC cell viability assay (AID 1919871); conditions: RPMI8226 myeloma viability, CellTiter-Glo ATP luminescence, 48 h; series mostly up to 45.8 µM; viability (% of control): at the top concentration; also: nearly all actives have a fitted effect of over 30% in size
Description: PI: Beverly A. Mock Ph.D.
Laboratory of Cancer Biology and Genetics,
Center for Cancer Research, National Cancer Institute,
National Institute of Health, Bethesda, Maryland
Drug resistance and disease progression are common in multiple myeloma (MM) patients, underscoring the need for new therapeutic combinations. […] We hypothesized that effective combinations would reduce MYC expression and enhance p16 activity. […] These preclinical data identify potentially useful drug combinations for evaluation in drug-resistant MM and reveal potential mechanisms of combined drug sensitivity.
Described herein is the primary MIPE qHTS used to cherrypick compounds. Validated compounds were then further tested for potential synergistic activiy.
[1] Peat TJ, Gaikwad SM, Dubois W, Gyabaah-Kessie N, Zhang S, Gorjifard S, Phyo Z, Andres M, Hughitt VK, Simpson RM, Miller MA, Girvin AT, Taylor A, Williams D, D'Antonio N, Zhang Y, Rajagopalan A, Flietner E, Wilson K, Zhang X, Shinn P, Klumpp-Thomas C, McKnight C, Itkin Z, Chen L, Kazandijian D, Zhang J, Michalowski AM, Simmons JK, Keats J, Thomas CJ, Mock BA. Drug combinations identified by high-throughput screening promote cell cycle transition and upregulate Smad pathways in myeloma. Cancer Lett. 2023 Aug 1;568:216284. doi: 10.1016/j.canlet.2023.216284. Epub 2023 Jun 24. PMID: 37356470; PMCID: PMC10408729.
SEQUENCE No. (e.g., 1, 2, 3, etc.); […] (e.g., Cells, Incubation, Reagent, etc.); VALUE and DESCRIPTION.
1; Cells; 5 uL; white, solid bottom 1536-well Greiner assay plate.
2; Compounds; 23 nL; Kalypsis pin tool (Wako USA) equipped with a 1536-well pin head to transfer to the assay plates.
3; Incubation; 48 hours; 37C incubation.
4; Reagent;5uL; CellTiter Glo (Promega).
5; Detector; 425V; Luminescence; Viewlux PerkinElmer.
NOTES (numbers refer to Sequence numbers above)
1. The cell-based screening methods employed in this study were like those previously published. Briefly, the corresponding myeloma cell lines were screened in 1,536-well plates with 500 cells, 5-uL per well for inhibition of cell viability (assessed by measuring ATP levels with CellTiterGlo).
2. NCATS MIPE 4.0 library of approved and investigational drugs were added using the Kalypsis pin tool. Wells treated with DMSO only for 100% viability and media only for 0% viability were used as controls.
3. The assay plates were covered and incubated for 48 hours in a 37C, 5% CO2 incubator with controlled humidity.
4. After 48 hours, CellTilter-GloTM luminescent substrate mix (Promega) reagent was added to the assay plate and plates we incubated for 5 min at room temperature.
5. Signal was measured as median relative luminescence units on a ViewLux (PerkinElmer) multiplate reader.
[1] Heske CM, Davis MI, Baumgart JT, Wilson K, Gormally MV, Chen L, Zhang X, Ceribelli M, Duveau DY, Guha R, Ferrer M, Arnaldez FI, Ji J, Tran HL, Zhang Y, Mendoza A, Helman LJ, Thomas CJ. Matrix Screen Identifies Synergistic Combination of PARP Inhibitors and Nicotinamide Phosphoribosyltransferase (NAMPT) Inhibitors in Ewing Sarcoma. Clin Cancer Res. 2017 Dec 1;23(23):7301-7311. doi: 10.1158/1078-0432.CCR-17-1121. Epub 2017 Sep 12. PMID: 28899971; PMCID: PMC6636827.
Potency is read from the fitted curve at half-maximal effect.

Structure (SMILES)	Potency	viability (% of control) [%]
Cc1[nH]nc2ccc(-c3cncc(OC[C@@H](N)Cc4ccccc4)c3)cc12	5900 nM (active)	
Cc1ccc2nc(NC(=O)CSc3nc4c(c(=O)n3-c3ccccc3)SCC4)sc2c1	16600 nM (active)	
CCS(=O)(=O)c1cccc(-c2cc(C(=O)NC3CCN(C)CC3)c(C)c3[nH]c4ncc(C)cc4c23)c1	5900 nM (active)	
COc1cccc2nc(-c3cccs3)nc(NN3C(=O)C=C(C)C3=O)c12	2090 nM (active)	
CC1=C(CO)C(=O)O[C@@H]([C@@H](C)[C@H]2CC[C@H]3[C@@H]4C[C@H]5O[C@]56[C@@H](O)C=CC(=O)[C@]6(C)[C@@H]4CC[C@]23C)C1	187 nM (active)	
COC(=O)c1ccc2c(C(=Nc3ccc(N(C)C(=O)CN4CCN(C)CC4)cc3)c3ccccc3)c(O)[nH]c2c1	3720 nM (active)	
Cn1cc(-c2ccncc2)c(-c2ccc(OCc3ccc4ccccc4n3)cc2)n1	6620 nM (active)	
CC[C@H]1CN2CCc3cc(OC)c(OC)cc3[C@H]2C[C@@H]1C[C@@H]1NCCc2cc(OC)c(OC)cc21	148 nM (active)	
COc1ccc(-c2cc3c(C)nc(N)nc3n(C3CCC(OCCO)CC3)c2=O)cn1 (stereo not given)	26.4 nM (active)	
COc1ccc(OC)c(-c2nnc3ccc(-c4ccc(OC)c(O[C@@H]5CCOC5)c4)nn23)c1	18700 nM (active)	
Cc1cc(N2CCOCC2)cc2[nH]c(-c3c(NC[C@@H](O)c4cccc(Cl)c4)cc[nH]c3=O)nc12	469 nM (active)	
CN(C)CC(C)(C)CNc1nn2c(-c3ccccc3)nnc2cc1C1CCC1		103
O=c1[nH]nc(Sc2ncc([N+](=O)[O-])s2)n1-c1ccc2c(c1)OCCO2	3720 nM (active)	
CC(=O)OCC(=O)[C@@]1(O)[C@H](C)C[C@H]2[C@@H]3C=C(C)C4=Cc5c(cnn5-c5ccccc5)C[C@]4(C)[C@@H]3[C@@H](O)C[C@@]21C	4180 nM (active)	
CCN1CCN(CC(=O)Nc2ccc(-c3cccc4c(=O)cc(N5CCOCC5)oc34)c3sc4ccccc4c23)CC1	1870 nM (active)	
Cc1nc2cnc3ccc(C#Cc4cccnc4)cc3c2n1-c1ccc(C(C)(C)C#N)cc1	83.3 nM (active)	
CC1(C)CCC(c2ccc(Cl)cc2)=C(CN2CCN(c3ccc(C(=O)NS(=O)(=O)c4ccc(N[C@H](CCN5CCOCC5)CSc5ccccc5)c(S(=O)(=O)C(F)(F)F)c4)cc3)CC2)C1	2960 nM (active)	
C#Cc1cccc(Nc2ncnc3cc(OC)c(OCCCCCCC(=O)NO)cc23)c1	1870 nM (active)	
N#Cc1c(O)c2c(-c3ccc(-c4ccccc4O)cc3)csc2[nH]c1=O		96.2
O=C(O)c1ccc2cc(-c3ccc(O)c(C45CC6CC(CC(C6)C4)C5)c3)ccc2c1	11800 nM (active)	

Structure (SMILES)	Potency	viability (% of control) [%]
Cc1coc2c1C(=O)C(=O)c1c-2ccc2c1CCCC2(C)C	2090 nM (active)	
COC(=O)Nc1nc2ccc(C(=O)c3ccc(F)cc3)cc2[nH]1	1870 nM (active)	
Cn1c(=O)n(-c2ccc(C(C)(C)C#N)cc2)c2c3cc(-c4cnc5ccccc5c4)ccc3ncc21	10.5 nM (active)	
Cc1ccc(C(=O)Nc2cccc(C(F)(F)F)c2)cc1-c1ccc2nc(NCCN3CCOCC3)ncc2c1	5900 nM (active)	
CCn1cc(-c2ccnc3[nH]c(-c4cccc(CN(C)C)c4)cc23)c(-c2ccc(NC(=O)N(C)C)cc2)n1	14800 nM (active)	
C[C@@H](Oc1cc(-c2cnn(C3CCNCC3)c2)cnc1N)c1c(Cl)ccc(F)c1Cl	13200 nM (active)	
COC(=O)C[C@](O)(CCCC(C)(C)O)C(=O)O[C@@H]1C(OC)=C[C@]23CCCN2CCc2cc4c(cc2[C@H]13)OCO4		115
CCn1nnc2c(N3CCOCC3)nc(-c3ccc(NC(=O)Nc4ccc(C(=O)N5CCN(C)CC5)cc4)cc3)nc21	52.6 nM (active)	
CC(C)c1nn(-c2c(Cl)cccc2Cl)c2nc(Cc3ccc(OCCO)cc3)[nH]c(=O)c12	118 nM (active)	
O=C(C=Cc1c(C(=O)O)[nH]c2cc(Cl)cc(Cl)c12)Nc1ccccc1		111
Cc1cc(CN2CCN(c3c(Br)cnc4nc(-c5ccc(N6CCN(C)CC6)cc5)[nH]c34)CC2)no1	29600 nM (active)	
CNC(=O)c1c(F)cccc1Nc1nc(Nc2cc3c(cc2OC)CCN3C(=O)CN(C)C)nc2[nH]ccc12	2350 nM (active)	
CN1CCN(Cc2ccc(NC(=O)Nc3ccc(Oc4cc(NC(=O)C5CC5)ncn4)cc3)cc2C(F)(F)F)CC1	418 nM (active)	
O=C(Nc1ncc(-c2cc(C(F)F)nn2-c2c(Cl)cccc2Cl)s1)C1CC1	1660 nM (active)	
Cc1c(Cn2c(C)nc3c(C(=O)O)cc(N4CCOCC4)cc32)cccc1C(F)(F)F		109
CC(C)CC(=O)Nc1n[nH]c2c1CN(C(=O)C1CCN(C)CC1)C2(C)C	4180 nM (active)	
CC(=O)c1c(C)c2cnc(Nc3ccc(N4CCNCC4)cn3)nc2n(C2CCCC2)c1=O	2090 nM (active)	
Fc1cc(-c2cccc3ncc(-c4cnn(C5CCNCC5)c4)nc23)cc(F)c1CN1CCOCC1	20900 nM (active)	
COc1cccc(-c2ccc(NC(=O)C3=C(C(=O)O)CCC3)c(F)c2)c1	13200 nM (active)	
CC(C)=CCCC(C)=CCCC(C)=CCSc1ccccc1C(=O)O	418 nM (active)	

— PubChem BioAssay (NCATS)
